# Assay results as given in ChEMBL document CHEMBL5606460, “ASAP - DENV-2 NS2B-NS3 protease fluorescence single point” (2024).
# Screen size: about 2,000 compounds; about 110 (5.5%) showed an effect of 50% or more. The entries come from a sample that favours strong results as a whole.
# Biological target: Genome polyprotein (dengue virus type 2) (UniProt P29990)
# [1] = Thailand/16681/1984, Concentration 25.0 uM, Number of replicates 1.0
compound,measurement,setting,value
CNC(=O)c1cc(Cl)ccc1NS(=O)(=O)c1cc(Cl)cc(C(=O)NC)c1OC,inhibition,"Thailand/16681/1984, Concentration 49.5 uM, Number of replicates 2.0, Standard deviation 3.5107220562143744 %",-1.24%
same,inhibition,"Thailand/16681/1984, Concentration 99.01 uM, Number of replicates 2.0, Standard deviation 4.644293157051252 %",1.93%
same,inhibition,"Thailand/16681/1984, Concentration 198.0 uM, Number of replicates 2.0, Standard deviation 3.3165321375743706 %",8.2%
O=Cc1ccc(N2CCC(C(=O)Nc3ccc(F)cc3C(F)(F)F)CC2)cc1,inhibition,[1],12.5%
O=C(O)c1cnn(C2CCN(C(=O)c3ccnc4[nH]cnc34)CC2)c1,inhibition,"Thailand/16681/1984, Concentration 49.5 uM, Number of replicates 2.0, Standard deviation 1.214191700010942 %",-2.48%
same,inhibition,"Thailand/16681/1984, Concentration 99.01 uM, Number of replicates 2.0, Standard deviation 1.7130868961137902 %",-2.88%
same,inhibition,"Thailand/16681/1984, Concentration 198.0 uM, Number of replicates 2.0, Standard deviation 1.3863533153956358 %",-2.86%
COc1ccccc1OCCn1cc(C2CCNCC2)c(C)n1,inhibition,"Thailand/16681/1984, Concentration 49.5 uM, Number of replicates 2.0, Standard deviation 0.4008605306484476 %",-1.35%
same,inhibition,"Thailand/16681/1984, Concentration 99.01 uM, Number of replicates 2.0, Standard deviation 0.8515456477601485 %",0.612%
same,inhibition,"Thailand/16681/1984, Concentration 198.0 uM, Number of replicates 2.0, Standard deviation 0.3007587308619815 %",2.21%
N[C@H]1CC[C@H](NC(=O)[C@@H](NC(=O)OCc2ccccc2)c2ccc(OCc3ccccc3)cc2)C1,inhibition,"Thailand/16681/1984, Concentration 49.5 uM, Number of replicates 2.0, Standard deviation 0.9979193615621401 %",-9.06%
same,inhibition,"Thailand/16681/1984, Concentration 49.5 uM, Number of replicates 2.0, Standard deviation 5.780389191288721 %",-6.13%
same,inhibition,"Thailand/16681/1984, Concentration 99.01 uM, Number of replicates 2.0, Standard deviation 0.21863424783935215 %",-6.77%
same,inhibition,"Thailand/16681/1984, Concentration 99.01 uM, Number of replicates 2.0, Standard deviation 4.8738871027899835 %",-4.83%
same,inhibition,"Thailand/16681/1984, Concentration 198.0 uM, Number of replicates 2.0, Standard deviation 0.20009536646595624 %",3.56%
same,inhibition,"Thailand/16681/1984, Concentration 198.0 uM, Number of replicates 2.0, Standard deviation 2.9330264990309507 %",6.71%
Cn1cc(NC(=O)c2ccccc2C(F)(F)F)c(-c2ccc(O)cc2)n1,inhibition,"Thailand/16681/1984, Concentration 49.5 uM, Number of replicates 2.0, Standard deviation 1.4149767575059302 %",-3.58%
same,inhibition,"Thailand/16681/1984, Concentration 99.01 uM, Number of replicates 2.0, Standard deviation 0.6191126751592 %",-2.21%
same,inhibition,"Thailand/16681/1984, Concentration 198.0 uM, Number of replicates 2.0, Standard deviation 0.2617465963559337 %",-3.21%
O=C(N[C@H]1CCNC1=O)c1cc(Cl)ccc1NS(=O)(=O)c1ccc(Oc2ccccc2Cl)cc1,inhibition,"Thailand/16681/1984, Concentration 49.5 uM, Number of replicates 2.0, Standard deviation 0.36576586141779044 %",30.3%
same,inhibition,"Thailand/16681/1984, Concentration 99.01 uM, Number of replicates 2.0, Standard deviation 0.2318278972972024 %",51.8%
same,inhibition,"Thailand/16681/1984, Concentration 198.0 uM, Number of replicates 2.0, Standard deviation 0.7755829345495912 %",18.9%
O=C1NCC[C@@H]1CNS(=O)(=O)c1ccc(Oc2ccccc2Cl)cc1,inhibition,"Thailand/16681/1984, Concentration 49.5 uM, Number of replicates 2.0, Standard deviation 4.002985951466216 %",-0.264%
same,inhibition,"Thailand/16681/1984, Concentration 99.01 uM, Number of replicates 2.0, Standard deviation 4.526482853100752 %",0.42%
same,inhibition,"Thailand/16681/1984, Concentration 198.0 uM, Number of replicates 2.0, Standard deviation 4.411103663666057 %",2.4%
O=C1C[C@@H](NS(=O)(=O)c2ccc(Oc3ccccc3Cl)cc2)CCN1,inhibition,"Thailand/16681/1984, Concentration 49.5 uM, Number of replicates 2.0, Standard deviation 1.1905021365747266 %",-5.52%
same,inhibition,"Thailand/16681/1984, Concentration 99.01 uM, Number of replicates 2.0, Standard deviation 1.0784606403673063 %",-3.29%
same,inhibition,"Thailand/16681/1984, Concentration 198.0 uM, Number of replicates 2.0, Standard deviation 1.453680839379123 %",-1%
O=C1NCCC[C@@H]1CNS(=O)(=O)c1ccc(Oc2ccccc2Cl)cc1,inhibition,"Thailand/16681/1984, Concentration 49.5 uM, Number of replicates 2.0, Standard deviation 0.9940716071741866 %",-2.68%
same,inhibition,"Thailand/16681/1984, Concentration 99.01 uM, Number of replicates 2.0, Standard deviation 0.27557480876496404 %",-0.801%
same,inhibition,"Thailand/16681/1984, Concentration 198.0 uM, Number of replicates 2.0, Standard deviation 0.9840594547230297 %",1.79%
O=C(NC[C@H]1CCCO1)c1cc(Cl)ccc1NS(=O)(=O)c1ccc(Oc2ccccc2Cl)cc1,inhibition,"Thailand/16681/1984, Concentration 49.5 uM, Number of replicates 2.0, Standard deviation 0.11391652520397291 %",86.2%
same,inhibition,"Thailand/16681/1984, Concentration 99.01 uM, Number of replicates 2.0, Standard deviation 0.06140357500812747 %",84.7%
same,inhibition,"Thailand/16681/1984, Concentration 198.0 uM, Number of replicates 2.0, Standard deviation 0.13037604965923533 %",79.4%
O=C1C[C@@H](CNC(=O)c2cc(Cl)ccc2NS(=O)(=O)c2ccc(Oc3ccccc3Cl)cc2)CN1,inhibition,"Thailand/16681/1984, Concentration 49.5 uM, Number of replicates 2.0, Standard deviation 1.683767946709369 %",12.4%
same,inhibition,"Thailand/16681/1984, Concentration 99.01 uM, Number of replicates 2.0, Standard deviation 0.12281254481286434 %",57.2%
same,inhibition,"Thailand/16681/1984, Concentration 198.0 uM, Number of replicates 2.0, Standard deviation 0.21046989752060982 %",53.6%
O=C(NCC1CC1)c1cc(Cl)ccc1NS(=O)(=O)c1ccc(Oc2ccccc2Cl)cc1,inhibition,"Thailand/16681/1984, Concentration 49.5 uM, Number of replicates 2.0, Standard deviation 0.6779748794958176 %",77.8%
same,inhibition,"Thailand/16681/1984, Concentration 99.01 uM, Number of replicates 2.0, Standard deviation 0.21598068225710626 %",88.2%
same,inhibition,"Thailand/16681/1984, Concentration 198.0 uM, Number of replicates 2.0, Standard deviation 0.009057863507173258 %",87%
C[C@H](NC(=O)C1CCN(c2ccc(C=O)cc2)CC1)c1ccc(Br)cc1,inhibition,[1],12.7%
O=C(N[C@@H](C(=O)NC1CCNCC1)c1ccc(OCc2ccccc2)cc1)OCc1ccccc1,inhibition,"Thailand/16681/1984, Concentration 49.5 uM, Number of replicates 2.0, Standard deviation 0.04752487067458113 %",-0.225%
same,inhibition,"Thailand/16681/1984, Concentration 99.01 uM, Number of replicates 2.0, Standard deviation 0.6611370067327399 %",-0.49%
same,inhibition,"Thailand/16681/1984, Concentration 198.0 uM, Number of replicates 2.0, Standard deviation 1.22541945186685 %",2.06%
CNc1ccccc1C(=O)Nc1cccc2c(CO)cc(C)nc12,inhibition,"Thailand/16681/1984, Concentration 49.95 uM, Number of replicates 2.0, Standard deviation 1.7606224720878931 %",-0.213%
same,inhibition,"Thailand/16681/1984, Concentration 99.9 uM, Number of replicates 2.0, Standard deviation 1.1796035516056886 %",2.15%
Cc1cc(N)c2cccc(F)c2n1,inhibition,"Thailand/16681/1984, Concentration 49.95 uM, Number of replicates 2.0, Standard deviation 2.207074007413848 %",-9.77%
same,inhibition,"Thailand/16681/1984, Concentration 99.9 uM, Number of replicates 2.0, Standard deviation 2.035147234269057 %",-9.31%
Cn1cc(NC(=O)c2ccccc2C(F)(F)F)c(-c2ccc(N)nc2)n1,inhibition,"Thailand/16681/1984, Concentration 49.5 uM, Number of replicates 2.0, Standard deviation 0.02318042950620363 %",-3.62%
same,inhibition,"Thailand/16681/1984, Concentration 99.01 uM, Number of replicates 2.0, Standard deviation 0.5795125921164253 %",-3.54%
same,inhibition,"Thailand/16681/1984, Concentration 198.0 uM, Number of replicates 2.0, Standard deviation 2.685074924440845 %",-2.16%
